High-throughput results: PubChem, Sanford-Burnham Center for Chemical Genomics
CYP2C19 act: increases human CYP2C19 enzyme activity; P33261; recombinant CYP2C19, luciferin-H EGE luminescence; hits give high values; 0 = fully inhibited enzyme, 1 = untreated enzyme; activation factor at 5 µM; 96,000 tested, under 10 active;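 active = activation factor of at least 2 at 5 µM in the primary screen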
CYP2C19 inhib: human CYP2C19 inhibition | inhibition, % at 5 µM | CYP2C19 Supersomes, luciferin-H EGE luminescence, 30 min | 96,000 tested, 21% active | AID 778 | P33261;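 active = CYP2C19 inhibition above a set limit at 5 µM in the primary screen, cut at about 50% in these data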
CYP2C9 activ: increases human cytochrome P450 2C9 activity. AID 1024. 96,000 tested, 1.4% active. recombinant CYP2C9, luciferin-H conversion, luminescence; hits give high values; factor 1 = untreated enzyme, 0 = blocked. activation factor at 5 µM;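 active = activation factor of 2 or more for CYP2C9 at a 5 µM dose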
Target sequence (P11712 whole entry, looked up): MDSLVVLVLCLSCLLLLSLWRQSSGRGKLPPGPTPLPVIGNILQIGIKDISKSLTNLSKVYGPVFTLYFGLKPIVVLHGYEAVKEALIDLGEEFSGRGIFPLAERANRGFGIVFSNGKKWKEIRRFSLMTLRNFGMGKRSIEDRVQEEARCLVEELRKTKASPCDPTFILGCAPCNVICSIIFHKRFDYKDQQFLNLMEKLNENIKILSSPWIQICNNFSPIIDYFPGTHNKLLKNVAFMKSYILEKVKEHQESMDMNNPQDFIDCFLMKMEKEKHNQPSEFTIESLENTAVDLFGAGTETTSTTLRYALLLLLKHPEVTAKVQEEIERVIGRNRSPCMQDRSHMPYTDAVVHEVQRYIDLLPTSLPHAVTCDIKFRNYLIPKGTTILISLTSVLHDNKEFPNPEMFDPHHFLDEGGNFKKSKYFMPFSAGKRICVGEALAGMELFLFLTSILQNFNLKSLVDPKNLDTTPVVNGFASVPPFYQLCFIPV
CYP2C9 inhib: blocks human cytochrome P450 2C9; CYP2C9 Supersomes, luciferin-H conversion, luminescence; inhibition, % at 5 µM; 96,000 tested, 20% active; AID 777;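 active = blocking of liver enzyme CYP2C9 beyond about 50% at 5 µM, limit read from the data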
CD11b adhes inh: blocks human CD11b/CD18 adhesion to fibrinogen. K562 CD11b/CD18 adhesion to fibrinogen, ATPlite luminescence; Mn2+ added to activate the integrin. inhibition, % at 10 µM. 93,000 tested, 0.54% active. AID 1497;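 active = primary inhibition of 50% or more at 10 µM, then 40% or more on retest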
Mac1 fbg enh: increases human CD11b/CD18 adhesion to fibrinogen. K562 CD11b/CD18 adhesion to fibrinogen, ATPlite luminescence. activation, % at 10 µM. 93,000 tested, 0.07% active. AID 1499;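 active = 10 µM primary screen giving 50% or more activity, confirmed by 40% or more on retest at that dose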
A number is an active result; - = inactive; . = no result given. This is a sample that favours compounds with a hit; in the whole collection about 28% have one here.

SMILES	CYP2C19 act	CYP2C19 inhib	CYP2C9 activ	CYP2C9 inhib	CD11b adhes inh	Mac1 fbg enh
Cc1cc(C(C)(C)C)cc(S(=O)(=O)NCC(=O)O)c1C	-	-	2.3	-	-	-
O=S(=O)(c1cc(Cl)ccc1Br)N1CCOCC1	-	-	2.9	-	-	-
C/C(=N/NS(C)(=O)=O)c1ccc2ccccc2c1	-	-	-	73	-	-
CCC(C)NC(=O)Cn1c(=O)n(CCCCC(=O)NCc2ccco2)c(=O)c2ccccc21 (stereo unspecified)	-	-	-	-	-	-
Cc1ccc(OCC(=O)NC2CCCC2)c(C)c1	-	-	-	-	-	-
O=C(CCc1ccccc1)Nc1ccc(NC(=O)c2ccco2)nc1	-	-	-	-	-	-
FC(F)(F)c1cccc(N2CCN(CC3CC=CCC3)CC2)c1 (stereo unspecified)	-	79.5	-	-	-	-
CN(C)c1nc(N)nc(CSc2nnnn2-c2ccccc2)n1	-	52	-	-	-	-
CC1CCN(c2nc3c(c(=O)[nH]c(=O)n3C)n2CCSc2nc3ccccc3o2)CC1	-	-	-	-	-	-
O=C(NCCc1ccc(S(=O)(=O)N2CCCC2)cc1)c1cccs1	-	-	-	62	-	-
O=S(=O)(N1CCOCC1)n1c(Cc2ccccc2)nc2ccccc21	-	75.0	-	-	.	.
CCn1c(-c2ccc3[nH]c(C)c(C)c3c2)n[nH]c1=S	-	78	-	90	-	-
CCN1CCN(C(=O)c2c(-c3c(F)cccc3Cl)noc2C)CC1	-	-	-	-	-	-
COc1ccc(C2(C(=O)NCCCN(C)C)CCOCC2)cc1	-	-	-	-	-	-
Cc1nn(Cc2ccccc2Cl)c(C)c1C(=O)Nc1nnc(C2CC2)s1	-	-	-	51	-	54
CCC(Sc1nc(C)cc(=O)[nH]1)C(=O)Nc1nnc(C)s1 (stereo unspecified)	-	-	-	-	.	.
Cc1noc(C)c1C(=O)N1CCc2ccccc21	-	-	-	-	-	-
CCOC(=O)c1[nH]c2ccc(F)cc2c1NC(=O)C1=COCCO1	-	-	-	-	-	-
CCCCCCSc1cc(C)nc2ncnn12	-	66	-	-	-	-
COC(=O)c1ccccc1NC(=O)COC(=O)c1ccco1	-	-	-	-	-	-
COC(=O)c1cc(-c2ccccc2)sc1NC(=O)c1cc(C)on1	.	.	.	.	-	-
CCC(C(=O)NC1CCCC1)N(C(=O)Cn1nnc(-c2cccs2)n1)c1cnc2ccccc2c1 (stereo unspecified)	-	-	-	-	-	-
CCCc1cc(C(=O)Cc2ccc(C(=O)OCC)o2)c(O)cc1O	-	93	-	91	-	-
Cc1cc(C)n(C(=O)c2ccc(NC(=O)C3COc4ccccc4O3)cc2)n1 (stereo unspecified)	-	-	-	-	-	-
COc1ccc(CCNC(=O)c2ccncc2)cc1OC	-	63.5	-	-	.	.
SMILES	CYP2C19 act	CYP2C19 inhib	CYP2C9 activ	CYP2C9 inhib	CD11b adhes inh	Mac1 fbg enh
CCn1cc(C(=O)Nc2ccc(C(=O)N3CCCC3)cc2)c(=O)c2ccc(C)nc21	-	-	-	-	-	-
CC1(C)Cc2c(sc(NC(=O)c3ccco3)c2C#N)C(C)(C)N1	-	-	-	-	-	-
COc1ccccc1-c1nnc(NC(=O)c2ccccc2F)o1	-	-	-	63.7	-	-
c1csc(-c2nnc(NC3CCCCC3)c3ccccc23)c1	.	.	.	.	-	-
O=C(c1ccc(CS(=O)(=O)c2ccc(Br)cc2)o1)N1CCCC1	-	-	-	-	-	-
CCC(C)N(C(=O)COC(=O)Cc1n[nH]c(=O)c2ccccc12)C1CCS(=O)(=O)C1 (stereo unspecified)	-	-	-	-	-	-
Cc1[nH]c2ccc(-c3nnc(SCC(=O)N4CCCc5ccccc54)o3)cc2c1C	-	-	-	-	-	-
COc1ccc(CN2CCN(C(=O)c3cccs3)CC2)c(OC)c1OC	-	-	-	-	-	-
O=C(c1ccccc1/S(=N/S(=O)(=O)c1ccccc1)N1CCOCC1)N1CCOCC1 (stereo unspecified)	-	-	-	-	-	-
Cc1onc(-c2c(F)cccc2Cl)c1C(=O)Nc1cccc(Cn2cccn2)c1	-	-	-	52	-	-
CC(C)C(=O)NS(=O)(=O)c1ccc(N)cc1	-	-	-	-	-	-
CCCCCCNS(=O)(=O)c1ccc(OC)c(OC)c1	-	85.4	2.3	-	-	-
O=C(Nc1ccc(S(=O)(=O)NCCc2ccccc2)cc1)c1ccco1	-	58.8	-	95.0	-	-
Cc1noc(C)c1C(=O)Nc1sc(C)c(-c2ccccc2)c1C#N	-	62	-	76	-	-
CCOc1ccc(S(=O)(=O)N2CCCCCC2)cc1	-	91.8	-	-	-	-
CC1CCC(C(C)C)C(OC(=O)COC(=O)c2ccc(N)cc2)C1 (stereo unspecified)	.	.	.	.	-	-
C=CCN(CC(=O)NCc1ccccc1)C(=O)c1csnn1	-	72.7	-	-	-	-
O=c1[nH]c(CN2CCC(c3nc4ccccc4s3)CC2)nc2sc3c(c12)CCC3	-	-	-	-	-	-
Cc1ccc(N2C(=O)CSC2c2ccccn2)cc1Cl (stereo unspecified)	-	-	-	-	.	.
Cc1ccc(-n2c(SCC(=O)OC(C)C)nnc2-c2ccccn2)cc1	-	51	-	-	-	-
COc1ccc(-n2nnnc2-c2ccccc2)cc1	-	76	-	-	-	-
COc1ccccc1-c1noc(CCC(=O)Nc2ccccc2Cl)n1	-	79	-	-	-	-
CCOC(=O)c1cccc(NC(=O)CSc2nnc(-c3ccoc3C)n2CC)c1	-	-	-	70.0	-	-
COc1ccc(S(=O)(=O)N2CCN(c3ccccc3OC)CC2)cc1OC	-	80	-	-	-	-
CCCCCCn1c(C)nc2c(c1=O)c1nc3ccccc3nc1n2/N=C/c1ccco1	-	-	-	74	-	-
